# HT1080 IDH1KD tx = qHTS for induction of synthetic lethality in tumor cells producing 2HG: qHTS for the HT-1080-IDH1KD cell line; HT-1080 IDH1 knockdown viability, ATP luminescence, 48 h; Potency, µM (titrated, usually from 46.1 µM), inactives show at the highest dose activity, negative = toxicity, actives largely listed as cytotoxic; 360,000 compounds, 2% hits; AID 686971, 2013;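 note: 0% = DMSO wells and -100% = cell-free medium wells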
#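 CellTiter-Glo luminescence after 48 h compound exposure at 37 degrees C of IDH1-knockdown HT-1080 cells in 5% FBS RPMI. %Activity scaled between DMSO wells and cell-free media wells, with curves fitted and assigned curve classes.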
# KB-V1 cytotox = qHTS assay for MDR1-selective chemotherapeutics: Primary screen using the drug-selected MDR subline cells KB-V1 | KB-V1 MDR cells viability, CellTiter-Glo, 72 h | Potency, µM (top dose mostly 46.1 µM), most hits filed as cytotoxic | 400,000 compounds, 3.4% hits; note: % is set by controls: 0 for no effect and ±100 for the full control effect; nearly all actives have a fitted effect of over 60% in size
#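 Luminescent ATP read-out (CellTiter-Glo, 10 min) measures survival of drug-selected KB-V1 MDR cells after 72 h, 37 degrees C compound exposure. Medium: phenol-red-free DMEM, 10% FBS. Values from fitted concentration-response curves.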
# MCF10A rereplic = A quantitative high throughput screen for small molecules that induce DNA re-replication in MCF 10a normal breast cells. MCF 10A DNA re-replication, Hoechst nuclear intensity, 48 h. Potency, µM (top dose mostly 46.1 µM), inactives show top-dose activity, positive = re-replication, most hits filed as activators. 350,000 compounds, 2.9% hits. AID 624296, 2012; note: % of control where 0% means no effect; nearly all actives have a fitted effect of over 50% in size
# HT1080-NT tox = qHTS for induction of synthetic lethality in tumor cells producing 2HG: qHTS for the HT-1080-NT fibrosarcoma cell line; HT-1080-NT fibrosarcoma viability, CellTiter-Glo ATP luminescence, 48 h; 360,000 compounds, 1.6% hits; Potency, µM (doses to about 46.1 µM), inactives show at the highest dose activity, negative = less viability, usual class: cytotoxic;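 note: NT is the 2HG producing partner of a matched IDH1 knockdown line; 0% = DMSO-treated cells and -100% = media-only wells without cells; nearly all actives have a fitted effect of over 55% in size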
#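 A 48-hour cytotoxicity screen used HT-1080-NT cells plated 2 hours before compound delivery. ATP-based CellTiter-Glo luminescence measured viability, normalized to DMSO and no-cell controls.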
# SW480 rereplic = A quantitative high throughput screen for small molecules that induce DNA re-replication in SW480 colon adenocarcinoma cells; SW480 DNA re-replication, Hoechst DNA content imaging, 48 h; Potency, µM (top dose mostly 46.1 µM), without a hit: at the highest dose re-replication activation, most hits filed as activators; 340,000 compounds, 1.8% hits; AID 624297, 2012; note: % of control where 0% means no effect; nearly all actives have a fitted effect of over 55% in size
#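 Quantitative HTS format with DMSO vehicle controls; 48 hr drug incubation at 37 C, then 40 min Hoechst staining and scanning imager measurement at 405 nm excitation.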
# KB-3-1 cytotox = qHTS assay for MDR1-selective chemotherapeutics: Primary screen using the parental adenocarcinoma cell KB-3-1; Potency, µM (highest dose often 46.1 µM), usual class: cytotoxic; KB-3-1 viability, CellTiter-Glo ATP luminescence, 72 h; 400,000 compounds, 1.4% hits; note: % is set by controls: 0 for no effect and ±100 for the full control effect; nearly all actives have a fitted effect of over 60% in size
#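 KB-3-1 cells, DMEM (no phenol red) + 10% FBS; compound by pin transfer, 72 h, 37 °C. Readout: CellTiter-Glo luminescence after 10 min. Data normalized, curve-fitted.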
# * hit, by the source's call; i = inactive; ? = inconclusive; / = not tested or not shown; [ ] = another dose, or the depositor's remark. Shown are actives, neighbours in structure and some others; about 8% of the full set was active somewhere. Calls come from the whole dose curve; as a rule, active = well fitted curve in the direction sought with a large enough effect; inconclusive = small, poorly fitted or top-dose-only effect, or another doubt; inactive = no such curve, though single readings can be large; an effect the other way counts as inactive or inconclusive. Potency is the fitted concentration of half-maximal effect.
SMILES,HT1080 IDH1KD tx,KB-V1 cytotox,MCF10A rereplic,HT1080-NT tox,SW480 rereplic,KB-3-1 cytotox
CN(C(=O)COc1ccccc1C(=O)NCCc1ccccc1)c1ccccc1,18%,5.2µM*,18%,13%,2%,i
Cc1ccc(OCc2nnc(SCC(=O)N3CCc4ccccc43)n2C)cc1,16%,i,6%,13%,-3%,i
COc1ccc(CNC(=O)c2ccc3c(c2)N=C(C)c2c(C)ccc(C)c2S3)cc1,/,1.8µM*,/,/,/,4.6µM*
Cc1ccc(C)c(Oc2cc(NC(=O)CCCn3nc(C)c([N+](=O)[O-])c3C)cc([N+](=O)[O-])c2)c1,?,10µM*,?,16µM*,?,?
O=C(N/N=C/c1ccc([N+](=O)[O-])cc1)c1ccc(COc2ccccc2-c2ccccc2)cc1,6%,16µM*,-15%,-6%,-9%,?
CCN(CC)S(=O)(=O)c1ccc(OCC(=O)NCc2ccco2)cc1,2%,i,-8%,5%,3%,i
CCOc1ccc2ncc(S(=O)(=O)c3ccc(C)cc3)c(N3CCC4(CC3)OCCO4)c2c1,-5%,4.1µM*,?,-9%,?,?
O=C(Nc1nc(-c2ccc3c(c2)OCCO3)cs1)c1ccc(S(=O)(=O)N2CCCCC2)cc1,-10%,8.2µM*,2%,?,12%,?
COc1cccc(NC(=O)CCC2CCN(C(=O)C(OC)c3ccccc3)CC2)c1 (centres undefined),3%,?,/,1%,/,i
O=C(Nc1ccc(CN2CCOCC2)cc1)c1ccc(Cl)cc1,-13%,9.2µM*,14%,0%,-10%,?
Cc1ccc(-n2cccc2/C=C2/C(=N)N3C(=NC2=O)SN=C3S(C)(=O)=O)cc1,8%,i,16µM*,-5%,-3%,i
C[C@@H]1CN(C(=O)c2nc3ccc(Cl)cn3c2CN[C@H]2CCCCNC2=O)C[C@H](C)O1,-2%,i,?,-5%,?,i
O=C(C[C@@H]1C/C=C\C[C@@H](NC(=O)OCC2c3ccccc3-c3ccccc32)C(=O)OC[C@@H](Cc2ccccc2)NC1=O)NCCO,-2%,i,4%,-2%,-6%,i
O=C(O)CC/C(=N\Nc1ccc(S(=O)(=O)N2CCOCC2)cc1[N+](=O)[O-])c1cccs1,-24%,i,-4%,?,-10%,i
CN(C)c1ccc(C(=O)c2ccc(N(C)C)c3ccccc23)cc1,0.026µM*,?,0.21µM*,?,0.41µM*,0.092µM*
O=C(C[C@@H]1C=C[C@@H](NC(=O)Nc2cccc(F)c2)[C@@H](CO)O1)NCC1CCCCC1,21%,i,/,17%,/,i
CCOc1nc(NCCC2=CCCCC2)nc(N2CCOCC2)n1,-3%,i,21µM*,1%,23µM*,i
CCOC(=O)CCc1ccc(NC(=O)/C=C/c2ccc([N+](=O)[O-])o2)cc1,2.9µM*,?,9.2µM*,8.2µM*,7.3µM*,?
COc1ccc(C(=O)C(CN2CCOCC2)c2ccccc2)cc1 (centres undefined),2µM*,?,?,7.1µM*,-2%,?
COc1cc(/C=C2\SC(=S)N(CCC(=O)Nc3ccc(O)cc3)C2=O)cc(OC)c1OC,?,i,16µM*,?,?,i
CCOCCN(C(=O)COC)c1cccc(OC)c1,-3%,i,16%[9.22 µM],11%,-3%[9.22 µM],i
NC(=S)N/N=C/c1ccc(C23CC4CC(CC(C4)C2)C3)cc1,?,i,?,?,7.3µM*,?
